ALOX12 inh: Primary qHTS assay for inhibitors of human arachidonate 12S-lipoxygenase (ALOX12): Round 2. Polyunsaturated fatty acid lipoxygenase ALOX12 (Homo sapiens), P18054. purified 12hLO, xylenol orange hydroperoxide absorbance. Potency, µM (highest dose often 108 µM), without a hit: top-dose activity change, negative = inhibition, most hits filed as inhibitors. 580,000 tested, 1.1% active. AID 1671190, 2021; also: % is scaled to controls: 0 for no effect and ±100 for the full control effect
Target sequence (P18054 whole entry, looked up): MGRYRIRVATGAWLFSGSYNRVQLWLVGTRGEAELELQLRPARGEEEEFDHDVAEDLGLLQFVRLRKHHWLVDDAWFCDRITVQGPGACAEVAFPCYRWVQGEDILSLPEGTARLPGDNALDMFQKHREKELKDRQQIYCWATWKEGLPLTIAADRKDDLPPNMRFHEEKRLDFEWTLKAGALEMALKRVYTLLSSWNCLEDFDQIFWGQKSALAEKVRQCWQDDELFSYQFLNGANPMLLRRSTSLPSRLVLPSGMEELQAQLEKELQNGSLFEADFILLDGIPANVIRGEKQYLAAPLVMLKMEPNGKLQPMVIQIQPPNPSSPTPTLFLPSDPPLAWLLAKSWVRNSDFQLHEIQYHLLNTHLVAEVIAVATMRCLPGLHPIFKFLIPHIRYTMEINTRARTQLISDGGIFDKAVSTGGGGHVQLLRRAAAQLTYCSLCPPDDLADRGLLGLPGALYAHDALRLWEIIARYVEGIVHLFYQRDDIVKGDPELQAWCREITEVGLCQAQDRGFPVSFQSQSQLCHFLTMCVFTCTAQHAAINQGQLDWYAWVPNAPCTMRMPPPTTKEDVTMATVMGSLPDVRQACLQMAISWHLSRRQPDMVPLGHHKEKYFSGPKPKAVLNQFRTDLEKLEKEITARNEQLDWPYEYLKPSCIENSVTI
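Purified human 12hLO at 150 nM in 25 mM Hepes, 0.01% Triton X-100, pH 7.0, preincubated 15 min at room temperature with compound. Reaction started with 40 uM arachidonic acid, 30 min at room temperature. Hydroperoxide measured by Fe-xylenol orange, 573/405 nm absorbance ratio.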
MCF10A rereplic: A quantitative high throughput screen for small molecules that induce DNA re-replication in MCF 10a normal breast cells | Potency, µM (titrated, usually from 46.1 µM), inactives show top-dose activity, positive = re-replication, most hits filed as activators | 350,000 tested, 2.9% active | MCF 10A DNA re-replication, Hoechst nuclear intensity, 48 h; also: % of control where 0% means no effect; nearly all actives have a fitted effect of over 50% in size
KB-V1 MDR tox: qHTS assay for MDR1-selective chemotherapeutics: Primary screen using the drug-selected MDR subline cells KB-V1; KB-V1 MDR cells viability, CellTiter-Glo, 72 h; Potency, µM (highest dose often 46.1 µM), hits mostly cytotoxic; 400,000 tested, 3.4% active; AID 1347076, 2019; also: % is scaled to controls: 0 for no effect and ±100 for the full control effect; nearly all actives have a fitted effect of over 60% in size
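Following 72 h at 37 degrees C with compound, KB-V1 cell viability was read by CellTiter-Glo luminescence, medium being phenol-red-free DMEM plus 10% FBS; concentration-response parameters came from normalized, curve-fitted qHTS data.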
KB-3-1 cytotox: qHTS assay for MDR1-selective chemotherapeutics: Primary screen using the parental adenocarcinoma cell KB-3-1; KB-3-1 viability, CellTiter-Glo ATP luminescence, 72 h; Potency, µM (highest dose often 46.1 µM), hits mostly cytotoxic; 400,000 tested, 1.4% active; AID 1347075, 2019; also: % is scaled to controls: 0 for no effect and ±100 for the full control effect; nearly all actives have a fitted effect of over 60% in size
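KB-3-1 cells, DMEM (no phenol red) + 10% FBS; compound by pin transfer, 72 h, 37 °C. Readout: CellTiter-Glo luminescence after 10 min. Data normalized, curve-fitted.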
PINK1 expr mod: A Quantitative High throughput Screen to Identify Chemical Modulators of PINK1 Expression | 410,000 tested, 0.2% active | PINK1 immunofluorescence, high-content cytometry, 24 h | AID 624263, 2012 | Potency, µM (top dose mostly 76.6 µM), inactives show at the highest dose activation (PINK1 increase), hits mostly activators; active = well fitted activation curve with a large enough effect; inconclusive = small, poorly fitted or top-dose-only effect; cell line not stated here; also: % of control where 0% means no effect; nearly all actives have a fitted effect of over 65% in size
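PINK1 protein, normally rapidly degraded, was detected by immunofluorescence after 24 hour compound treatment of a stable cell line. Titration data (5 concentrations) came from laser-scanning cytometry, with CCCP-treated wells as controls.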
SW480 rerep: A quantitative high throughput screen for small molecules that induce DNA re-replication in SW480 colon adenocarcinoma cells. SW480 DNA re-replication, Hoechst DNA content imaging, 48 h. Potency, µM (titrated, usually from 46.1 µM), without a hit: at the highest dose re-replication activation, most hits filed as activators. 340,000 tested, 1.8% active. AID 624297, 2012; also: % of control where 0% means no effect; nearly all actives have a fitted effect of over 55% in size
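250 cells/well; 23 nL cpd via pin tool; 48 hr, 37 C, 5% CO2; Hoechst 40 min; imager read of total nuclear intensity, ex 405/em 500-530 nm.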
The depositor's hits bear a star; [ ] = remark or other dose. An excerpt weighted towards active compounds, which were near 5.8% of everything screened. Unless noted, calls follow the shape of the dose curve; as a rule, active = well fitted curve in the direction sought with a large enough effect; inconclusive = small, poorly fitted or top-dose-only effect, or another doubt; inactive = no such curve, though single readings can be large; an effect the other way counts as inactive or inconclusive. Potency is read from the fitted curve at half-maximal effect.

For Cc1cc(N2CCC3(CCCN(CC4CCC4)C3=O)C2)nc2ccccc12 (centres undefined) the results were ALOX12 inh 42%.
Cc1cccc(C)c1NC(=O)CN was read as ALOX12 inh 9%, MCF10A rereplic -8%, KB-V1 MDR tox inconclusive, KB-3-1 cytotox inactive, PINK1 expr mod -2% and SW480 rerep 18µM*.
For C=CCNC(=S)N/N=C1/CCC=C1CCCCC the results were ALOX12 inh 35µM*.
Cc1ccc(/C=N/n2cc(-c3ccccc3)[nH]c2=S)s1 was read as ALOX12 inh -31%, MCF10A rereplic 6%[9.22 µM], KB-V1 MDR tox inactive, KB-3-1 cytotox inactive, PINK1 expr mod 3% and SW480 rerep 18µM*.
Screening CCCCC(=O)NC1(C(F)(F)F)C(=O)N(C2CCCC2)C(C)=C1C(=O)OC (centres undefined) returned ALOX12 inh -4%.
CCOc1ncccc1C(=O)NCc1ccc(C)cc1 was read as ALOX12 inh -1%, MCF10A rereplic inconclusive, KB-V1 MDR tox 18µM*, KB-3-1 cytotox inactive, PINK1 expr mod 2% and SW480 rerep -82%.
CCN(CC)c1ccc(/C=N/NC(=O)c2ccc3nc[nH]c3c2)c(O)c1 was read as MCF10A rereplic 26%, KB-V1 MDR tox inactive, KB-3-1 cytotox inconclusive, PINK1 expr mod 12% and SW480 rerep 21µM*.
For Cc1ccc(CN(C)Cc2ccccc2C)o1 the results were ALOX12 inh 43%.
For CCOC(=O)c1c(-c2ccc(OC)c(OC)c2)csc1NC(=O)CNC(C)(C)CC the results were ALOX12 inh 3%.
For CCn1c(=O)cc(OCC(=O)NCc2ccc(C)o2)c2ccccc21 the results were ALOX12 inh -9%, MCF10A rereplic inconclusive, KB-V1 MDR tox 18µM*, KB-3-1 cytotox inactive, PINK1 expr mod -2%[38.3 µM] and SW480 rerep 1%.
Screening Cn1c(=O)c2c(nc(NCc3ccccc3)n2CC(O)CO)n(C)c1=O (centres undefined) returned ALOX12 inh 3%.
O=C(NCC1(COc2ccc(C(F)(F)F)cn2)C[C@@H](O)[C@@H](O)C1)C1CC1 (some centres undefined) was read as ALOX12 inh 102%[176 µM].
`CCCCn1nc(C(=O)Nc2nnc(Cc3ccccc3)s2)c2ccccc2c1=O` gave ALOX12 inh -9%.
CCOc1ccc(-c2nc(CSCC(=O)NCC(OC)OC)c(C)o2)cc1 was read as ALOX12 inh 3%.
For CC12CC3CC(C)(C1)CC(NCc1ccccn1)(C3)C2 the results were ALOX12 inh -4%.
`S=C(NCCSCc1ccccc1Cl)Nc1ccccc1` gave ALOX12 inh 35µM*, MCF10A rereplic 13µM*, KB-V1 MDR tox inconclusive, KB-3-1 cytotox inactive, PINK1 expr mod 13% and SW480 rerep -1%.
Screening Cc1cccc(CSc2cccc3cccnc23)c1 returned ALOX12 inh 1%, MCF10A rereplic inconclusive, KB-V1 MDR tox inconclusive, KB-3-1 cytotox inconclusive, PINK1 expr mod 0% and SW480 rerep 6.5µM*.
Screening CCCCn1c(SCC(=O)N2CCCc3ccccc32)nc2c1c(=O)n(C)c(=O)n2C returned ALOX12 inh 16%, MCF10A rereplic 5%, KB-V1 MDR tox inconclusive, KB-3-1 cytotox inactive, PINK1 expr mod -2%[38.3 µM] and SW480 rerep -6%.
Screening COc1ccc(CNC(=O)[C@H](C)NC(=O)c2cc3c(OC)ccc(OC)c3[nH]2)cc1 returned ALOX12 inh -11%.
`COc1cccc2c(=O)c3ccoc3n(C)c12` gave ALOX12 inh 37%, MCF10A rereplic -1%, KB-V1 MDR tox inactive, KB-3-1 cytotox inactive, PINK1 expr mod 0% and SW480 rerep -46%.
`CCOc1ccc(S(=O)(=O)Nc2ccc3oc(C)c(C(=O)OCCOC)c3c2)cc1` gave ALOX12 inh inconclusive, KB-V1 MDR tox inconclusive, KB-3-1 cytotox 5.8µM* and PINK1 expr mod 5%.
CCN(C(=O)COc1ccc2ccc(=O)oc2c1)C1CCCCC1 was read as ALOX12 inh 2%, MCF10A rereplic 0%, KB-V1 MDR tox 18µM*, KB-3-1 cytotox inactive, PINK1 expr mod -1% and SW480 rerep -6%.
For COc1ccc(CC(=O)N(C)C2CCc3ccccc3C2)cc1 (centres undefined) the results were ALOX12 inh -5%[176 µM].
Screening CCOC(=O)C1(Cc2cccc(OC)c2)CCN(Cc2cccc(OC)c2O)CC1 returned ALOX12 inh inconclusive, MCF10A rereplic inconclusive, KB-V1 MDR tox 5.2µM*, KB-3-1 cytotox inconclusive, PINK1 expr mod 4% and SW480 rerep 20%.
`CCOC(=O)Cc1nnc2c(Nc3ccc(Cl)cc3)nc3nonc3n12` gave ALOX12 inh inconclusive, MCF10A rereplic 13µM*, KB-V1 MDR tox inconclusive, KB-3-1 cytotox inconclusive, PINK1 expr mod 45µM* and SW480 rerep 10%.
For CC(C)N1CCc2c(sc(NC(=O)c3ccc([N+](=O)[O-])o3)c2C(N)=O)C1 the results were ALOX12 inh -16%.
O=C(NCC1CCCC(CNC(=O)N2CCc3ccccc32)C1)N1CCc2ccccc21 (centres undefined) was read as ALOX12 inh 0%, MCF10A rereplic 23%, KB-V1 MDR tox 5.2µM*, KB-3-1 cytotox inactive, PINK1 expr mod 32%[38.3 µM] and SW480 rerep inconclusive.

Assay outcomes from PubChem BioAssay.
